An excerpt weighted towards active compounds, which were near 12% of everything screened.
G9a block – qHTS Assay for Inhibitors of Histone Lysine Methyltransferase G9a. Histone-lysine N-methyltransferase EHMT2 (Homo sapiens), Q96KQ7. G9a H3K9 monomethylation, AlphaScreen, 2 h. Potency, µM (titrated, usually from 102 µM), inactives show top-dose activity, negative = inhibition, hits mostly inhibitors. hit rate 8.8% among 350,000. AID 504332, 2011; also: % is scaled to controls: 0 for no effect and ±100 for the full control effect; nearly all actives have a fitted effect of over 75% in size
Target sequence (Q96KQ7 913-1193 limits assumed): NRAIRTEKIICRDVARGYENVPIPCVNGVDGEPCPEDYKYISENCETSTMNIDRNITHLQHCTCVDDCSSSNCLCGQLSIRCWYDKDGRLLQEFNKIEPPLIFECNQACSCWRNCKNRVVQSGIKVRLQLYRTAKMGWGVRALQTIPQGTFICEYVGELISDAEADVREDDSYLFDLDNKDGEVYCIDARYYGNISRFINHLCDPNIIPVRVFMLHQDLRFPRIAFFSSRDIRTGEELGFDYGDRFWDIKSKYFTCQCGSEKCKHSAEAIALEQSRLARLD
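AlphaScreen detection with an anti-monomethyl H3K9 antibody quantified product after a 2 h room-temperature reaction containing 500 nM biotinylated H3K9 peptide, 20 µM SAM and 20 nM enzyme, which had been preincubated 15 min with compound.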
Sfp inh – qHTS Assay for Inhibitors of Bacillus subtilis Sfp phosphopantetheinyl transferase (PPTase); 4'-phosphopantetheinyl transferase ffp (Bacillus subtilis), Q9F4F7; Biochemical Sfp PPTase activity, qHTS; Potency, µM, inactives show largest response in the series, negative = inhibition, usual class: inhibitors; hit rate 3.5% among 310,000; AID 1490, 2009;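 also: the enzyme is Sfp with the accession as filed and its product quenches rhodamine fluorescence; 0% = enzyme reaction without inhibitor and -100% = no enzyme wells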
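After 15 min at room temperature with compound, 15 nM Sfp received 5 uM rhodamine-CoA plus 12.5 uM BHQ-2-ybbR (50 mM Hepes pH 7.6, 10 mM MgCl2). Rate came from the fluorescence difference over 30 min, ex 525/em 598 nm.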
PLK1 PBD inh – qHTS for Inhibitors of PLK1-PDB (polo-like kinase 1 - polo-box domain): Primary Screen; Plk1 PBD binding of FITC phosphopeptide, fluorescence polarization; Serine/threonine-protein kinase PLK1 (Homo sapiens), P53350; hit rate 2.8% among 360,000; Potency, µM, inactives show max response, negative = inhibition, usual class: inhibitors; AID 720504, 2013; also: series mostly up to about 57 µM; % is scaled to controls: 0 for no effect and ±100 for the full control effect; nearly all actives have a fitted effect of over 65% in size
BAZ2B block – qHTS Assay for Inhibitors of BAZ2B; AlphaScreen BAZ2B-H3K14Ac peptide displacement; Potency, µM (series often up to 114 µM), inactives show top-dose activity change, negative = inhibition, usual class: inhibitors; hit rate 4.4% among 360,000; AID 504333, 2011; also: % is scaled to controls: 0 for no effect and ±100 for the full control effect; nearly all actives have a fitted effect of over 60% in size
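In this displacement format the biotinylated H3(5-23) peptide acetylated at Lys14 serves as ligand at 50 nM, with BAZ2B at 50 nM in PBS pH 7.4 containing 0.01% Tween-20. Donor and acceptor beads are 10 ug/mL final.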
HP1b binding inh – HTS for Inhibitors of HP1-beta Chromodomain Interactions with Methylated Histone Tails; Chromobox protein homolog 1 (Homo sapiens), P83916; AlphaScreen HP1-beta / biotin-H3K9me3 peptide binding; Potency, µM (top dose mostly 114 µM), for the others: at the highest dose activity change, negative = inhibition, hits mostly inhibitors; hit rate 0.56% among 390,000; also: nearly all actives have a fitted effect of over 70% in size
Target sequence (P83916 whole entry, looked up): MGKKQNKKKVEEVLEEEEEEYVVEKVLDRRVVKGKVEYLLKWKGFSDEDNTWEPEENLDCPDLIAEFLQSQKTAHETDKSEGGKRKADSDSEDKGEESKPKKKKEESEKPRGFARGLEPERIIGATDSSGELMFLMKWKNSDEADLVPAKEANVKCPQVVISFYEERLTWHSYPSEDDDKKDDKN
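Compound inhibition of the preformed complex between 50 nM HP1-beta and 50 nM biotinylated H3K9me3 peptide was read by AlphaScreen. Buffer was PBS pH 7.4 with 0.01% Tween-20. Incubations ran 30 min at room temperature, with 10 ug/mL donor/acceptor beads.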
JMJD2A Tudor inh – qHTS Assay for Inhibitors of JMJD2A-Tudor Domain | hit rate 4.4% among 390,000 | Potency, µM (doses to about 114 µM), without a hit: at the highest dose activity change, negative = inhibition, usual class: inhibitors | AlphaScreen JMJD2A-Tudor / H3K4me3 peptide binding | Lysine-specific demethylase 4A (Homo sapiens), O75164; also: % is scaled to controls: 0 for no effect and ±100 for the full control effect; nearly all actives have a fitted effect of over 50% in size
Starred values were filed as active, the others as inactive; ? = inconclusive; nt = no result shown; [ ] = remark or other dose. Calls follow the shape of the dose curve; as a rule, active = well fitted curve in the direction sought with a large enough effect; inconclusive = small, poorly fitted or top-dose-only effect, or another doubt; inactive = no such curve, though single readings can be large; an effect the other way counts as inactive or inconclusive. Potency is read from the fitted curve at half-maximal effect.

SMILES	G9a block	Sfp inh	PLK1 PBD inh	BAZ2B block	HP1b binding inh	JMJD2A Tudor inh
O=C(Cc1ccc(Br)c2ccccc12)N/N=C/c1ccccn1	44%[59 µM]	-4%	-16%	-7%	12%	?
COc1cc(CCN2C(=O)N[C@@H](c3ccccc3)C(C(C)=O)=C2C)cc(OC)c1OC	nt	-17%	nt	nt	nt	nt
CC[C@H](C)[C@@H](NC(=O)O[C@@H]1C(=O)c2ccc(OC)cc2O[C@H]1c1cccc(C(F)(F)F)c1)C(=O)OC	nt	2%	nt	nt	nt	nt
COC(=O)c1cc(NC(=O)Cc2cccs2)cc(C(=O)OC)c1	?	16%	?	50µM*	?	45µM*
Cc1ccc(/C=C/c2onc(C)c2S(=O)(=O)N2CCC(C(=O)Nc3ccc(C)c(N(C)C)c3)CC2)cc1	-14%[59 µM]	nt	nt	-24%	-1%[57 µM]	-15%
COC(=O)[C@@]1(Cc2ccc(F)cc2)[C@H]2c3cc(C(=O)N4CCCC4)n(CCCNc4ncc(C(F)(F)F)cc4Cl)c3C[C@H]2CN1C(=O)c1ccccc1	32µM*	4%	-5%	-35%	4%	?
CC(CC(=O)Nc1ccccc1)NCCCN1CCCC1=O (centres undefined)	8.9µM*	-20%	3%	50µM*	79µM*	0.71µM*
CCc1c(C)sc(NC(=O)c2cc(-c3cccc(Cl)c3)on2)c1C#N	3.2µM*	nt	nt	-2%	-11%	-11%
COc1ccc(N(CC(=O)NCCc2ccccc2)C(=O)c2csnn2)cc1OC	-3%	6%	2%	-9%	33%	-29%
Cc1cc2c(cc1C)CSC(c1c(O)ccc3ccccc13)SC2	?	23%	-8%	?	0%	-35%
COc1ccccc1-n1nnnc1SCC(=O)Nc1oc(C)c2c(C)n[nH]c(=O)c12	11µM*	nt	-6%	-6%	45%	-15%
CCN1CCN(C(=S)c2ccc(Cl)c(Cl)c2)CC1	2.5µM*	16µM*	11µM*	-34%	-30%	-32%
CC1CCN(C(=O)COC(=O)c2ccc3c(c2)C(=O)N(Cc2ccco2)C3=O)CC1	56µM*	nt	4%	-13%	28%	-14%
Cc1cc(C)c(S(=O)(=O)NCC(c2ccco2)S(=O)(=O)c2cccs2)c(C)c1 (centres undefined)	-9%[59 µM]	nt	nt	-18%	13%	-31%
CC(=O)NC[C@@H]1CN(c2ccc(N3CCOCC3)c(F)c2)C(=O)O1	22%[59 µM]	11%	nt	nt	nt	nt
Cc1c(Cl)cccc1NC(=S)NN	3%[59 µM]	11%	0%	-12%	31%	-22%
COc1ccc(C2C(C(C)=O)=C(O)C(=O)N2CCc2c[nH]c3ccccc23)cc1OC (centres undefined)	25µM*	-6%	1%	-33%	27%	-15%
O=S(=O)(c1ccccc1C(F)(F)F)N1CCN(c2nc(-c3ccccc3)nc3ccccc23)CC1	nt	nt	nt	nt	0%	-7%
O=C(C(Cc1ccccc1)n1cccc1)N1CCN(c2cccc(Cl)c2)CC1 (centres undefined)	?	13%	-5%	-34%	23%	-18%
CCOc1ccc2nc(N/C(N)=N/C(=S)Nc3ccc(C)c(C)c3)nc(C)c2c1	13%	-3%	-4%	-8%	32%	-20%
Clc1ccccc1/C=N/N1CCN(Cc2ccccc2)CC1	24%[0.501 µM]	-10%	-4%	45µM*	-28%	56µM*
CC(C)CC(=O)N1CCC(N(CCc2ccccc2)Cc2ccccc2)CC1	22µM*	?	-5%	50µM*	?	28µM*
COc1cccc(CNCc2c(C(=O)O)c(C)n(Cc3ccc(F)cc3Cl)c2C)c1OC	6%[59 µM]	nt	nt	-34%	40%	-31%
NC(N)=N/N=C/c1ccc(OCc2ccccc2)c(OCc2ccccc2)c1	?	56µM*	-9%	40µM*	?	?
CCOC(=O)c1c(S(=O)(=O)NCCCc2ccco2)c(C)n(C)c1C	45µM*	-18%	-13%	56µM*	-5%	?
SMILES	G9a block	Sfp inh	PLK1 PBD inh	BAZ2B block	HP1b binding inh	JMJD2A Tudor inh
O=C(Nc1nnc(C2CC2)s1)c1ccco1	-28%	-2%	-16%	-5%	20%	-11%[11.4 µM]
CCOc1ccc(N2CC(C(=O)Nc3cccc(S(=O)(=O)N4CCCCC4)c3)CC2=O)cc1 (centres undefined)	-30%	7%	-9%	-9%	12%	-21%
COc1cc(/C=N/Nc2cccc(C)c2)cc(Br)c1O	8.9µM*	-1%	-23%	45µM*	?	50µM*
Cc1cc(C)c2nc(NNC(=O)c3ccc(S(=O)(=O)N4CCCCC4)cc3)sc2c1	25µM*	?	-17%	?	9%	?
CN1C=CC=C/C1=C1/SC(=S)N(Cc2ccccc2)C1=O	?	?	-10%	40µM*	?	?
O=S(=O)(Nc1cc(Sc2cccc3cccnc23)c(O)c2ccccc12)c1ccccc1	1.6µM*	10µM*	nt	?	nt	nt
CCC(C)NS(=O)(=O)c1ccc(NC(=O)CNCc2cccs2)cc1 (centres undefined)	nt	nt	-11%	nt	-11%	25µM*
COc1cc(NC(=O)O[C@@H]2C(=O)c3cc(Br)ccc3O[C@H]2c2ccc3c(c2)OCO3)cc(OC)c1OC	nt	0%	nt	nt	nt	nt
Cc1cc2c3ccccc3ncn2n1	15%	8%	-1%	2%	43%	-2%
CCOC(=O)C1=C([Si](C)(C)C)c2ccccc2N(S(=O)(=O)C(F)(F)F)C1C(=O)OCC (centres undefined)	-4%[59 µM]	-10%	nt	nt	nt	nt
Cc1nc(Cl)sc1C(=O)Nc1cccc(C(F)(F)F)c1	nt	nt	-19%	nt	87%	0%
CN1CCN(/N=C/c2cccc(Cl)c2Cl)CC1	40µM*	3%	2%	?	-16%	?
COc1cccc(Nc2nc(-c3sc(N)nc3C)cs2)c1	?	-10%	?	40µM*	?	?
CCOc1ccccc1N1CCN(C(=O)/C=C/c2cccc([N+](=O)[O-])c2)CC1	10%[59 µM]	-5%	-3%	?	-13%	?
CCCOc1ccc(C2C(C(=O)/C=C/c3ccco3)=C(O)C(=O)N2CCN2CCOCC2)cc1OC (centres undefined)	45µM*	45µM*	-15%	nt	3%	?
CCNC(=O)C1CC(=O)N(Cc2ccc3c(c2)OCO3)C(=Nc2ccc(OCC)cc2)S1 (centres undefined)	0%[12.7 µM]	3%	-5%	50µM*	32%	-1%
COc1ccc(/C=C2\SC(=S)N(N3C(=O)CCC3=O)C2=O)cc1O	8.9µM*	-44%	-14%	?	-8%	-12%

Screens (PubChem)
